From the supplement of paper PMC7366291
Where a name gives a salt, the structure may show the parent alone. ± gives the standard deviation or the standard deviation of the averaged measurements.

Assays:
Conditions in all cases: 25 µM; exposure: 24-48 hpf
[1] = test system: Danio rerio Tg(wt1b:EGFP) embryo, pronephros; experiment: glomerular separation, fold change vs DMSO control; higher = glomeruli further apart (abnormal)
In short: (§1)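 From 24 to 48 hpf, at 28.5°C, dechorionated Tg(wt1b:EGFP) zebrafish embryos sat in HEPES-buffered E3 with 0.003% PTU carrying 25 μM compound and 0.5% DMSO. Their pronephroi were imaged dorsally in 96-well plates filled with agarose, using 470 nm light and 10 z-slices. A Fiji macro measured distances and angles between 16 reference points that were set manually on maximum projections, and any value more than 2 SD from its feature mean was excluded. Features are expressed as fold change relative to the mean of DMSO-treated embryos imaged on the same day.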

[2] = test system: Danio rerio Tg(wt1b:EGFP) embryo, pronephros; experiment: glomerular width (mean of left and right), fold change vs DMSO control; higher = wider glomerulus
In short: as §1

[3] = test system: Danio rerio Tg(wt1b:EGFP) embryo, pronephros; experiment: fraction of imaged embryos annotated as normal kidney; higher = less nephrotoxic; extreme values may be limits of the assay
In short: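 The value given is the share of embryos in each treatment scored as having a normal kidney. To obtain it, dechorionated Tg(wt1b:EGFP) zebrafish embryos were treated from 24 to 48 hpf at 28.5°C with 25 μM compound in 0.5% DMSO, in 5 mM HEPES-buffered E3 with 0.003% PTU. Pronephroi were imaged by widefield fluorescence (470 nm, 10 z-slices), and every embryo was annotated by hand from maximum projections.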

[4] = test system: Danio rerio Tg(wt1b:EGFP) embryo, pronephros; experiment: pronephric angle neck segment to proximal convoluted tubule (mean of left and right), fold change vs DMSO control; higher = larger pronephric angle
In short: as §1

C[C@H](CCC(=O)O)[C@H]1CC[C@H]2[C@@H]3C(=O)C[C@@H]4CC(=O)CC[C@]4(C)[C@H]3CC(=O)[C@]12C [Dehydrocholic acid]
glomerular separation [1]: 0.9 ± 0.25 | glomerular width [2]: 0.978 ± 0.07 | fraction of imaged embryos annotated as normal kidney [3]: 0.833 | pronephric angle neck segment [4]: 0.984 ± 0.029

CCCCNC(=O)NS(=O)(=O)c1ccc(C)cc1 [Tolbutamide]
glomerular separation [1]: 1.01 ± 0.53 | glomerular width [2]: 1.01 ± 0.014 | fraction of imaged embryos annotated as normal kidney [3]: 0.833 | pronephric angle neck segment [4]: 1.04 ± 0.023

CCCc1nc2c(C)cc(-c3nc4ccccc4n3C)cc2n1Cc1ccc(-c2ccccc2C(=O)O)cc1 [Telmisartan]
glomerular separation [1]: 1.22 ± 0.41 | glomerular width [2]: 0.988 ± 0.024 | fraction of imaged embryos annotated as normal kidney [3]: 0.75 | pronephric angle neck segment [4]: 1.16 ± 0.046

Cc1c(Nc2ncccc2C(=O)O)cccc1C(F)(F)F [Flunixin meglumine]
glomerular separation [1]: 6.16 ± 1.6 | glomerular width [2]: 0.491 ± 0.031 | fraction of imaged embryos annotated as normal kidney [3]: 0 | pronephric angle neck segment [4]: 1.9787 ± 0.0013

Clc1ccc2c(c1)C(N1CCNCC1)=Nc1ccccc1O2 [Amoxapine]
glomerular separation [1]: 1.04 ± 0.33 | glomerular width [2]: 0.9699 ± 0.0014 | fraction of imaged embryos annotated as normal kidney [3]: 0.75 | pronephric angle neck segment [4]: 1.02 ± 0.039

OCCN(CCO)c1nc(N2CCCCC2)c2nc(N(CCO)CCO)nc(N3CCCCC3)c2n1 [Dipyridamole]
glomerular separation [1]: 0.687 ± 0.13 | glomerular width [2]: 0.982 ± 0.046 | fraction of imaged embryos annotated as normal kidney [3]: 0.8 | pronephric angle neck segment [4]: 1.017 ± 0.0071

C[C@@H]1C[C@H]2[C@@H]3C[C@H](F)C4=CC(=O)C=C[C@]4(C)[C@@]3(Cl)[C@@H](O)C[C@]2(C)[C@H]1C(=O)COC(=O)C(C)(C)C [Clocortolone pivalate]
glomerular separation [1]: 1.59 ± 0.52 | glomerular width [2]: 1.26 ± 0.019 | fraction of imaged embryos annotated as normal kidney [3]: 0.167 | pronephric angle neck segment [4]: 1.077 ± 0.009

CC(C)(C)NCC(O)COc1cccc2c1CCC(=O)N2 (stereo unspecified) [Carteolol hydrochloride]
glomerular separation [1]: 1.21 ± 0.32 | glomerular width [2]: 0.909 ± 0.034 | fraction of imaged embryos annotated as normal kidney [3]: 0.917 | pronephric angle neck segment [4]: 1.01 ± 0.027

O=C(O)c1cn(C2CC2)c2cc(N3CCNCC3)c(F)cc2c1=O [Ciprofloxacin hydrochloride monohydrate]
glomerular separation [1]: 0.914 ± 0.36 | glomerular width [2]: 0.94012 ± 0.00024 | fraction of imaged embryos annotated as normal kidney [3]: 0.833 | pronephric angle neck segment [4]: 0.988 ± 0.023
